Among the test systems are NCI-H23 lung; NCI-H226 lung; NCI-H322M lung; HOP-62 NSCLC; NCI-H460 lung; HOP-92 NSCLC; NCI-H522 lung; A549/ATCC NSCLC; 786-0 renal; COLO 205 colon; DU-145 prostate; K-562 leukemia; MALME-3M melanoma; MDA-MB-231 breast; RXF 393 renal; SF-268 CNS; SF-295 CNS; SF-539 CNS; UACC-257 melanoma; M14 melanoma.
Assay in all cases: NCI-60 one-dose screen, 48 h (100 = growth as untreated, 0 = no growth, -100 = all killed)
Conditions in all cases: 10 µM unless noted

This is part of a sample that, as a whole, favours compounds with a hit. Of some 83,000 tested, about 20% had one in any assay.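 Results are percent growth after 48 hours of single-concentration exposure. 100 means growth as in untreated cells, lower positive values show inhibition; negative values down to -100 show cell death.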 Unmarked numbers belong to inactive results. Calls of active or inactive are those of the source. How the source made its calls: active means growth percent below 10; inactive means the rest.

With `CCN1C(=O)N(CC)C2C1NC(=S)N2/N=C/C=C/c1ccccc1` (stereo not given), the growth with NCI-H23 lung is 21.4%; with NCI-H226 lung, -10.1% (active); in the assay on NCI-H322M lung it was 46.1%; in the assay with HOP-62 NSCLC, 29.3%; with NCI-H460 lung, 5.19% (active); with HOP-92 NSCLC, 27.8%. The growth is -2.87% (active) in the assay on NCI-H522 lung; 16.9% in the assay on A549/ATCC NSCLC; 25.6% with 786-0 renal; -30.4% (active) in the assay on COLO 205 colon; 7.35% (active) in the assay on DU-145 prostate; 10.9% in the assay on K-562 leukemia. The growth is 53.7% in the assay with MALME-3M melanoma; 18.5% in the assay with MDA-MB-231 breast; 18.8% in the assay with RXF 393 renal; 20.8% in the assay on SF-268 CNS; 3.58% (active) in the assay on SF-295 CNS; -13.8% (active) in the assay with SF-539 CNS. Moreover, the growth in the assay with UACC-257 melanoma was 55.1%; in the assay on M14 melanoma, 5.45% (active).
With `CCC(=C(c1ccc(OCCN(CC)CC)cc1)c1ccc(OCCN(CC)CC)cc1)c1ccc(Cl)cc1`, the growth in the assay on NCI-H23 lung is 68.7%; in the assay on NCI-H226 lung, 109%; in the assay with NCI-H322M lung, -8.03% (active); in the assay with HOP-62 NSCLC it was -27% (active); in the assay on NCI-H460 lung, -81.4% (active); with HOP-92 NSCLC, 33.5%. Moreover, the growth with NCI-H522 lung is -39.4% (active); in the assay with A549/ATCC NSCLC, -75% (active); with 786-0 renal it was -95.4% (active); with COLO 205 colon, -69% (active); with DU-145 prostate, -19.7% (active); in the assay on K-562 leukemia, 0.499% (active). Besides, the growth in the assay on MALME-3M melanoma was -81.4% (active); with MDA-MB-231 breast, -81.7% (active); in the assay with RXF 393 renal, -54.3% (active); in the assay with SF-268 CNS it was -4.01% (active); with SF-295 CNS, -68.5% (active); in the assay on SF-539 CNS, -90.3% (active). Further, the figures for the growth with UACC-257 melanoma and in the assay with M14 melanoma were -65% (active) and -79% (active), respectively.
Consider `O=C(Nc1ncc(Cc2ccc(Cl)cc2)s1)C1=NCCCCN1`, for which the growth with NCI-H23 lung is 99%; in the assay with NCI-H226 lung, 99.7%; in the assay with NCI-H322M lung, 94.9%; with HOP-62 NSCLC it was 108%; in the assay with NCI-H460 lung, 106%; in the assay with HOP-92 NSCLC, 119%. In addition, the growth in the assay on NCI-H522 lung is 82.1%; in the assay with A549/ATCC NSCLC, 109%; in the assay with 786-0 renal, 107%; in the assay with COLO 205 colon, 110%; with DU-145 prostate it was 105%; in the assay on K-562 leukemia it was 95.4%. The growth was 102% with MALME-3M melanoma; 110% in the assay on MDA-MB-231 breast; 119% in the assay on RXF 393 renal; 103% in the assay with SF-268 CNS; 102% with SF-295 CNS; 102% with SF-539 CNS. Besides, the growth in the assay with UACC-257 melanoma is 108%; with M14 melanoma, 104%.
In the case of `CCN1CCN(CCOc2ccc(CNc3ccc4nc(CCC5CCCCC5)[nH]c4c3)cc2)CC1`, the growth was 75.6% in the assay with NCI-H23 lung; 38.9% with NCI-H226 lung; 66.1% in the assay on NCI-H322M lung; 50.4% in the assay with HOP-62 NSCLC; 42.8% in the assay on NCI-H460 lung; 22.4% in the assay with HOP-92 NSCLC. Moreover, the growth in the assay with NCI-H522 lung was 32%; in the assay with A549/ATCC NSCLC, 48.3%; with 786-0 renal, -11.7% (active); in the assay on COLO 205 colon it was -74.3% (active); in the assay with DU-145 prostate it was 50.3%; in the assay with K-562 leukemia it was 6.76% (active). Further, the growth with MALME-3M melanoma was -88.2% (active); in the assay on MDA-MB-231 breast, -31.4% (active); with RXF 393 renal, 28.2%; in the assay on SF-268 CNS it was 54.4%; in the assay on SF-295 CNS, 48%; in the assay with SF-539 CNS, -87.1% (active). For the same molecule, the growth in the assay on UACC-257 melanoma was -69.4% (active); in the assay with M14 melanoma, -76.5% (active).
For `COc1cccc(C(=O)Nc2cccc(NC(=O)c3ccccn3)c2)c1`, the growth in the assay with NCI-H23 lung was 93.7%; in the assay on NCI-H226 lung it was 112%; in the assay on NCI-H322M lung it was 98.1%; in the assay with HOP-62 NSCLC it was 102%; in the assay on NCI-H460 lung, 114%; in the assay with HOP-92 NSCLC, 115%. The growth in the assay on NCI-H522 lung was 89.8%; with A549/ATCC NSCLC it was 97.5%; with 786-0 renal, 85.6%; in the assay with COLO 205 colon, 120%; in the assay with DU-145 prostate, 109%; in the assay on K-562 leukemia, 90.5%. Moreover, the growth with MALME-3M melanoma was 94.4%; in the assay with MDA-MB-231 breast, 105%; in the assay on RXF 393 renal, 115%; with SF-268 CNS, 96.9%; with SF-295 CNS, 91.6%; with SF-539 CNS, 104%. For the same molecule, the growth was 109% in the assay with UACC-257 melanoma and 87.9% in the assay with M14 melanoma.
Consider `c1ccc(-c2nc(N3CCNCC3)c3oc(-c4ccccc4)nc3n2)cc1`, for which the growth in the assay on NCI-H23 lung was -66.8% (active); with NCI-H226 lung, -41.6% (active); in the assay on NCI-H322M lung, -95.1% (active); with HOP-62 NSCLC, -67.9% (active); with NCI-H460 lung, -81.1% (active); with HOP-92 NSCLC, -53.1% (active). For the same molecule, the growth with NCI-H522 lung was -28.3% (active); with A549/ATCC NSCLC it was -44.8% (active); in the assay on 786-0 renal it was -74.1% (active); in the assay with COLO 205 colon it was -39.7% (active); in the assay with DU-145 prostate it was -55.4% (active); with K-562 leukemia, 2.28% (active). Moreover, the growth is -93.9% (active) in the assay with MALME-3M melanoma; -87.1% (active) with MDA-MB-231 breast; -81.4% (active) with RXF 393 renal; -48.8% (active) in the assay with SF-268 CNS; -73.6% (active) in the assay with SF-295 CNS; -95.9% (active) with SF-539 CNS. The growth in the assay with UACC-257 melanoma is 101%; in the assay on M14 melanoma, -60.3% (active).
On to `COc1ccc(Nc2nc(Nc3cc(C)[nH]n3)c3cc(OC)c(OC)cc3n2)cc1`, for which the growth in the assay on NCI-H23 lung was -74.7% [20 µM] (active); in the assay with NCI-H226 lung it was -47.2% [20 µM] (active); with NCI-H322M lung it was -100% [20 µM] (active); with HOP-62 NSCLC, -73.3% [20 µM] (active); in the assay with NCI-H460 lung it was -75.9% [20 µM] (active); in the assay with HOP-92 NSCLC, -84.6% [20 µM] (active). In addition, the growth with NCI-H522 lung was -39.1% [20 µM] (active); in the assay with A549/ATCC NSCLC, -61.2% [20 µM] (active); in the assay with 786-0 renal, -83.3% [20 µM] (active); with COLO 205 colon, -61% [20 µM] (active); in the assay with DU-145 prostate, -86.2% [20 µM] (active); in the assay on K-562 leukemia, -10.8% [20 µM] (active). Besides, the growth with MALME-3M melanoma is -97.7% [20 µM] (active); in the assay with MDA-MB-231 breast, -94.2% [20 µM] (active); in the assay on RXF 393 renal it was -94.4% [20 µM] (active); with SF-268 CNS it was -66.8% [20 µM] (active); in the assay with SF-295 CNS, -94.2% [20 µM] (active); in the assay with SF-539 CNS it was -97.2% [20 µM] (active). Moreover, the growth with UACC-257 melanoma was -76.8% [20 µM] (active); with M14 melanoma, -75.6% [20 µM] (active).
Regarding `[2H]C([2H])([2H])Oc1ccc(/C=C/C(=O)/C=C(/C=C/c2ccc(OC([2H])([2H])[2H])c(OC([2H])([2H])[2H])c2OC([2H])([2H])[2H])OB(F)F)c(OC([2H])([2H])[2H])c1OC([2H])([2H])[2H]`, the growth with NCI-H23 lung was 59.5%; with NCI-H226 lung, 88.5%; with NCI-H322M lung it was 97.7%; in the assay with HOP-62 NSCLC, 85.7%; with NCI-H460 lung, 91.7%; in the assay with HOP-92 NSCLC, 74.1%. The growth with NCI-H522 lung is 45.9%; in the assay with A549/ATCC NSCLC, 84.2%; with 786-0 renal it was 70.9%; in the assay with COLO 205 colon, 43.6%; in the assay with DU-145 prostate it was 68.8%; in the assay with K-562 leukemia, 29.3%. Also, the growth in the assay on MALME-3M melanoma is 57%; in the assay with MDA-MB-231 breast, 75.1%; with RXF 393 renal, 83.8%; in the assay with SF-268 CNS, 88.8%; in the assay with SF-295 CNS it was 97.2%; in the assay on SF-539 CNS, 77.7%. The growth was 53.5% with UACC-257 melanoma and 61.2% with M14 melanoma.

For the origin of these results see PubChem BioAssay (NCI).
